Source: PubChem BioAssay (NCI)
This is part of a sample that, as a whole, favours compounds with a hit. Of some 83,000 tested, about 20% had one in any assay.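 Values shown are percent growth following 48 h exposure of cells in 96-well plates to a single concentration of compound; below 10 was considered active.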 Unmarked numbers belong to inactive results. The source made the active and inactive calls.

Legend:
Assay in all cases: NCI-60 one-dose screen, 48 h (100 = growth as untreated, 0 = no growth, -100 = all killed)
Conditions in all cases: 10 µM unless noted
SK-MEL-2 melanoma = system: SK-MEL-2 melanoma
EKVX NSCLC = system: EKVX NSCLC
SN12C renal = system: SN12C renal
UO-31 renal = system: UO-31 renal
TK-10 renal = system: TK-10 renal
ACHN renal = system: ACHN renal
CAKI-1 renal = system: CAKI-1 renal
A498 renal = system: A498 renal
MOLT-4 leukemia = system: MOLT-4 leukemia
RPMI-8226 leukemia = system: RPMI-8226 leukemia
OVCAR-8 ovarian = system: OVCAR-8 ovarian
OVCAR-5 ovarian = system: OVCAR-5 ovarian
OVCAR-4 ovarian = system: OVCAR-4 ovarian
SK-OV-3 ovarian = system: SK-OV-3 ovarian
IGROV1 ovarian = system: IGROV1 ovarian
OVCAR-3 ovarian = system: OVCAR-3 ovarian
HS 578T breast = system: HS 578T breast
NCI/ADR-RES ovarian = system: NCI/ADR-RES ovarian
CCRF-CEM leukemia = system: CCRF-CEM leukemia
SR leukemia = system: SR leukemia

SMILES	growth (SK-MEL-2 melanoma)	growth (EKVX NSCLC)	growth (SN12C renal)	growth (UO-31 renal)	growth (TK-10 renal)	growth (ACHN renal)	growth (CAKI-1 renal)	growth (A498 renal)	growth (MOLT-4 leukemia)	growth (RPMI-8226 leukemia)	growth (OVCAR-8 ovarian)	growth (OVCAR-5 ovarian)	growth (OVCAR-4 ovarian)	growth (SK-OV-3 ovarian)	growth (IGROV1 ovarian)	growth (OVCAR-3 ovarian)	growth (HS 578T breast)	growth (NCI/ADR-RES ovarian)	growth (CCRF-CEM leukemia) [%]	growth (SR leukemia)
COc1ccc(Cl)cc1NC(=O)C(Br)C(Br)C(=O)O (centres undefined)	-24.7% (active)	90.9%	59.3%	71.2%	111%	78.7%	96.3%	86.6%	16.9%	11.7%	45.3%	122%	30.5%	101%	-14.4% (active)	9.69% (active)	86.3%	-13.8% (active)	–	–
CCCCCCCOc1c(OC)cc(C2CC(=O)Nc3c2c(C)nn3-c2nc3ccccc3[nH]2)cc1OC (centres undefined)	-56.8% (active)	-26.5% (active)	9.34% (active)	-69.7% (active)	11%	–	-41% (active)	-28.6% (active)	15.2%	8.24% (active)	–	9.97% (active)	-11.8% (active)	-51.3% (active)	2.58% (active)	-67.1% (active)	-19.8% (active)	13.7%	24.5	–
O=C(O)c1ccc2c(c1)CCC2	95.8%	117%	103%	94.4%	107%	104%	101%	139%	91.1%	99.8%	107%	105%	107%	107%	103%	119%	134%	111%	–	–
N#Cc1c(-c2cccc(Cl)c2)cc(-c2cccc(F)c2)[nH]c1=O	102%	95.1%	91.1%	80.7%	94%	90.3%	89.6%	59.4%	–	65.4%	93.5%	95.8%	83.7%	102%	94.4%	92.7%	81.9%	98%	–	104%
COc1cc(C2CC(=O)Nc3c2c(C)nn3-c2nc3ccccc3[nH]2)c(OC)c(OC)c1OC (centres undefined)	50%	86.4%	73.9%	62.3%	12.5%	–	43.6%	-9.27% (active)	20.3%	55.1%	47.4%	104%	73.1%	40%	76.9%	12.2%	25.5%	57.7%	39.6	–
O=c1c2c3c(sc2n2c(-c4cn(-c5ccccc5)nc4-c4ccc(Cl)cc4)nnc2n1Cc1ccccc1)CCCC3	97.8%	87.1%	91.2%	4.67% (active)	107%	–	100%	100%	85.4%	94.1%	97.1%	103%	95.5%	109%	–	103%	96.9%	101%	81.1	–
O=C(O)CN1C(=O)CCC1=O	118%	95.4%	102%	102%	107%	96%	102%	97.4%	114%	–	99.4%	101%	–	104%	118%	115%	115%	112%	–	112%
CCOC(CN=Cc1cc(C)c2[nH]c3ccccc3c2c1C)OCC	91.4%	105%	99.1%	94.3%	83.3%	106%	105%	37.5%	81.2%	88.7%	94.7%	83.4%	97.8%	111%	102%	104%	123%	101%	–	–
O=c1cc(-c2ccc(Cl)cc2)[nH]c2ccccc12	79.7%	68.3%	96.9%	74.6%	110%	85.6%	73.7%	75.1%	110%	71.5%	102%	91.7%	–	90.4%	81.7%	81.7%	106%	62.2%	–	–
COCN1CCC2N(COC)CCC3N(COC)CCC1N23 (centres undefined)	107%	108%	89.6%	107%	113%	–	102%	113%	111%	118%	99%	103%	110%	101%	126%	116%	124%	108%	104	–
c1ccc(Nc2nc(-c3ccccn3)cs2)nc1	27.6%	30.7%	13.4%	0.382% (active)	37%	1.7% (active)	-13.3% (active)	28.3%	14.2%	14.6%	14.4%	53%	–	29.5%	9.37% (active)	39.7%	42.9%	-0.82% (active)	–	–
COC(=O)c1c2c(c(C)[n+]([O-])c1C)C(=O)C(NCc1ccc(F)c(Cl)c1)=CC2=O	29.4%	37.8%	-0.149% (active)	41.7%	58.8%	30.9%	34%	78%	-19.2% (active)	20.6%	-14.5% (active)	38.2%	-96.4% (active)	87.2%	3.18% (active)	-21.3% (active)	68%	0.134% (active)	–	–
Cc1c(O)cc(-c2cnc(N/N=C\c3ccc(Cl)cc3)s2)c(O)c1C	101%	64.3%	87.5%	75.5%	120%	100%	92%	103%	–	41.5%	60.7%	102%	–	104%	83.5%	90.3%	77.6%	80.5%	–	58.3%
COc1nc2c(c(=O)n1C)CN(c1ccccc1)C(=O)CN2C	69.6% [100 µM]	58.2% [100 µM]	51.3% [100 µM]	26% [100 µM]	52.3% [100 µM]	46.4% [100 µM]	61.7% [100 µM]	61% [100 µM]	40.6% [100 µM]	–	47.4% [100 µM]	79.9% [100 µM]	53.4% [100 µM]	62.5% [100 µM]	37.6% [100 µM]	56.5% [100 µM]	59.9% [100 µM]	54.2% [100 µM]	–	51.5% [100 µM]
COc1nc(N(C)O)nc(N(C)O)n1	70.9%	31.2%	42.5%	36.9%	32.5%	–	36.3%	76.7%	35.7%	–	27.1%	53.6%	33.3%	32%	54.7%	9.27% (active)	87.9%	14.9%	14.4	–
O=C1N=c2cc3c(cc2=C/C1=C/c1sc(=S)n(CCc2ccc(O)cc2)c1O)OCCO3	82.9%	61.3%	5.51% (active)	71.1%	90.3%	–	59.7%	80.2%	21.5%	33.4%	28.6%	64%	80.9%	105%	49%	76.1%	74.9%	64.7%	40.9	–
C[C@H]1[C@H]2[C@H]3CC[C@@H]4[C@@]5(C)C/C(=C/c6ccco6)C(=O)C(C)(C)[C@@H]5CC[C@@]4(C)[C@]3(C)CC[C@]23CO[C@]1(C)[C@@H](C(=O)/C=C\c1ccco1)C3	65.6%	107%	90.4%	71.5%	103%	–	69%	123%	100%	78%	98.8%	113%	90.7%	108%	101%	103%	94%	108%	100	–
